Experimental data from PubChem BioAssay (NCATS).

Assay: Cell Proliferation Assay against the TMD8 Cell Line (AID 651645);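 note: cells exposed to compound for 48 h before reading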
Settings: TMD8 DLBCL cell line proliferation/viability; at 46.1 µM (top of the series) unless noted
In short: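 Luminescent ATP read-out (CellTiter-Glo, 15 min RT) after 48 h compound exposure of log-growing TMD8 cells at 37C; percent activity scaled between DMSO as 100% and 9.2 uM bortezomib final as 0%.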

| Structure (SMILES) | viability (% of control) |
| --- | --- |
| CCOC(=O)C1=C[C@@]2(CC)CCCN3CCc4c(n1c1ccccc41)[C@H]32 | 87.1% [at 29.8 µM] |
| CN[C@@H](C)C(=O)N[C@H]1CCCC[C@H]2CC[C@@H](C(=O)N[C@@H](c3ccccc3)c3cn(CCCCc4ccc(CCCCn5cc([C@@H](NC(=O)[C@@H]6CC[C@@H]7CCCC[C@H](NC(=O)[C@H](C)NC)C(=O)N76)c6ccccc6)nn5)cc4)nn3)N2C1=O | 7.59% |
| Nc1nccc(-c2ccc3noc(-c4ccc(Cl)cc4)c3c2)n1 | 81.3% |
| CN([C@@H](Cc1ccc(OS(=O)(=O)c2cccc3cnccc23)cc1)C(=O)N1CCN(c2ccccc2)CC1)S(=O)(=O)c1cccc2cnccc12 | 72.1% |
| COc1ccccc1[C@H](c1cccc2ccccc12)[C@@](C)(C#N)C(=O)N1CCC(c2cccc(C(F)(F)F)c2)CC1 | 83.6% |
| Cc1cnc(Nc2ccc(OCCN3CCCC3)cc2)nc1Nc1cccc(S(=O)(=O)NC(C)(C)C)c1 | 90.7% |
| Cc1cc(Nc2nc(N[C@@H](C)c3ncc(F)cn3)ncc2Cl)n[nH]1 | 105% |
| CCN(CCCO)CCCOc1ccc2c(Nc3cc(CC(=O)Nc4cccc(F)c4)[nH]n3)ncnc2c1 | 42.6% |
| COc1ccc(CC2=NN3C([C@@H](CCc4ccccc4)[C@@H](C)O)=NC(C)C3C(=O)N2)cc1OC (stereo partly specified) | 72.3% |
| CC[C@@H](C)[C@H](NC(=O)[C@H](CC1CCCCC1)NC(=O)c1ccno1)C(=O)N1CCC2(CCc3ccccc32)CC1 | 62.6% |
| CC1(C)SCCN(S(=O)(=O)c2ccc(OCC#CCO)cc2)[C@@H]1C(=O)NO | 84.4% |
